# Screening data deposited in PubChem by National Center for Advancing Translational Sciences (NCATS).
# A selection: hits, their analogues and other compounds. The true share with any hit is near 9%.
# G9a block = qHTS Assay for Inhibitors of Histone Lysine Methyltransferase G9a; AID 504332, 2011; Potency, µM (titrated, usually from 102 µM), for inactives: top-dose activity, negative = inhibition, most hits filed as inhibitors; actives 8.8% (n = 350,000); G9a H3K9 monomethylation, AlphaScreen, 2 h; also: % is scaled to controls: 0 for no effect and ±100 for the full control effect; nearly all actives have a fitted effect of over 75% in size
# Target sequence (Q96KQ7 913-1193 limits assumed): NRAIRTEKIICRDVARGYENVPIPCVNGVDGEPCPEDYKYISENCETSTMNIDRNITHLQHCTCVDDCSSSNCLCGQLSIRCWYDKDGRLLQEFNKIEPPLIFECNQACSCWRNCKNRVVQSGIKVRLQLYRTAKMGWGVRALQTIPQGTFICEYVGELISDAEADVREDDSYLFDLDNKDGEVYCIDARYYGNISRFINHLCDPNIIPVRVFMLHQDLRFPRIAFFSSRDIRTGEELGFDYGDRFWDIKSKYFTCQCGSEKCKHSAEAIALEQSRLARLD
#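 AlphaScreen read-out: biotin-H3K9 peptide (500 nM) methylation by 20 nM enzyme with 20 uM SAM, 2 h at room temperature after 15 min compound preincubation; anti-monomethyl H3K9 antibody plus donor/acceptor beads, 10 min dark.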
# JMJD2A Tudor inh = qHTS Assay for Inhibitors of JMJD2A-Tudor Domain; Lysine-specific demethylase 4A (Homo sapiens), O75164; AlphaScreen JMJD2A-Tudor / H3K4me3 peptide binding; Potency, µM (doses to about 114 µM), for the others: at the highest dose activity change, negative = inhibition, hits mostly inhibitors; actives 4.4% (n = 390,000); also: % is scaled to controls: 0 for no effect and ±100 for the full control effect; nearly all actives have a fitted effect of over 50% in size
# HP1b chromo inh = HTS for Inhibitors of HP1-beta Chromodomain Interactions with Methylated Histone Tails; Chromobox protein homolog 1 (Homo sapiens), P83916; AlphaScreen HP1-beta / biotin-H3K9me3 peptide binding; Potency, µM (doses to about 114 µM), without a hit: top-dose activity change, negative = inhibition, actives largely listed as inhibitors; actives 0.56% (n = 390,000); also: nearly all actives have a fitted effect of over 70% in size
# Target sequence (P83916 whole entry, looked up): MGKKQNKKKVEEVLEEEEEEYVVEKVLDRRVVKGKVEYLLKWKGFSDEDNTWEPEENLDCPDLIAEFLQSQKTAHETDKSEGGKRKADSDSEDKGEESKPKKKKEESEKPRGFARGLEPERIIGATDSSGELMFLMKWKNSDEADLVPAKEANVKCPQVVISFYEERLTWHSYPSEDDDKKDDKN
#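 AlphaScreen: HP1-beta (50 nM) preformed 30 min with biotin-H3(1-18)K9me3 peptide (50 nM) in PBS pH 7.4, 0.01% Tween-20. Compound added for 30 min at RT, then streptavidin donor/nickel chelate acceptor beads (10 ug/mL) for 30 min.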
# PLK1 PBD block = qHTS for Inhibitors of PLK1-PDB (polo-like kinase 1 - polo-box domain): Primary Screen | Plk1 PBD binding of FITC phosphopeptide, fluorescence polarization | Potency, µM, for inactives: max response, negative = inhibition, most hits filed as inhibitors | actives 2.8% (n = 360,000) | AID 720504, 2013; also: series mostly up to about 57 µM; % is scaled to controls: 0 for no effect and ±100 for the full control effect; nearly all actives have a fitted effect of over 65% in size
# BAZ2B inh = qHTS Assay for Inhibitors of BAZ2B; AlphaScreen BAZ2B-H3K14Ac peptide displacement; actives 4.4% (n = 360,000); Potency, µM (series often up to 114 µM), without a hit: at the highest dose activity change, negative = inhibition, hits mostly inhibitors; also: % is scaled to controls: 0 for no effect and ±100 for the full control effect; nearly all actives have a fitted effect of over 60% in size
#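 BAZ2B 50 nM plus b-H3(5-23)K14Ac 50 nM, PBS pH 7.4/0.01% Tween-20, 30 min RT; compound added (max 110 uM), 30 min RT; streptavidin donor/Ni-chelate acceptor beads 10 ug/mL final, 20 min dark; AlphaScreen read.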
# 12-LOX inh = Primary qHTS assay for inhibitors of human arachidonate 12S-lipoxygenase (ALOX12): Round 2; Polyunsaturated fatty acid lipoxygenase ALOX12 (Homo sapiens), P18054; actives 1.1% (n = 580,000); purified 12hLO, xylenol orange hydroperoxide absorbance; Potency, µM (series often up to 108 µM), for the others: top-dose activity change, negative = inhibition, usual class: inhibitors; AID 1671190, 2021; also: % is scaled to controls: 0 for no effect and ±100 for the full control effect
#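 Purified human 12hLO at 150 nM in 25 mM Hepes, 0.01% Triton X-100, pH 7.0, preincubated 15 min at room temperature with compound. Reaction started with 40 uM arachidonic acid, 30 min at room temperature. Hydroperoxide measured by Fe-xylenol orange, 573/405 nm absorbance ratio.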
# An asterisk follows results filed as active; u = inconclusive; x = no result given; ! = a repeat was not active; [ ] = remark or other dose. Calls follow the shape of the dose curve; as a rule, active = well fitted curve in the direction sought with a large enough effect; inconclusive = small, poorly fitted or top-dose-only effect, or another doubt; inactive = no such curve, though single readings can be large; an effect the other way counts as inactive or inconclusive. Potency is read from the fitted curve at half-maximal effect.
SMILES,G9a block,JMJD2A Tudor inh,HP1b chromo inh,PLK1 PBD block,BAZ2B inh,12-LOX inh
COc1cc(CNCCc2ccc3c(c2)OCO3)cc(OC)c1OC,5µM*,0.79µM*,u,-1%,56µM*,u
C[N+]1(C)[C@@H]2CC[C@H]1CC(OC(=O)C(c1ccccc1)c1ccccc1)C2 (stereo partly specified),u,u,31%,21µM*,-18%,u
C=CCn1c(O)c(C=Nc2ccc(Cc3ccncc3)cc2)c(=O)[nH]c1=S,31%[0.501 µM],u,48%,3%,u,2%
Cn1cccc1CNCCc1ccccc1,-14%,x,x,x,u,x
CCCCCCN1CCN(c2ccccc2Cl)CC1,6%,56µM*,-19%,-12%,71µM*,u
Oc1c(Br)cc(Br)cc1CN1CCN(Cc2ccccc2)CC1,45µM*,20µM*,-9%,-6%,79µM*,6%
CN1C(=O)C(=Cc2c(OCc3cnc(Cl)s3)ccc3ccccc23)C(=O)N(C)C1=O,u,-2%,40%,4.7µM*,u,-29%
CCCCN1C(=O)NC(=O)C2(Cc3cc(C)ccc3N(C)C2)C1=O (stereo unspecified),u,-16%,31%,-11%,-7%,0%
CCOC(=O)C1CCN(/C=C2/C(=O)NC(=S)N(c3ccccc3F)C2=O)CC1,x,1%,13%,0%,-10%,-21%
CN(C)CCN(C(=O)c1ccc(S(=O)(=O)N2CCc3ccccc32)cc1)c1nc2ccc(F)cc2s1,3.5µM*,u,5%,-25%,u,u
Cc1cccc(NC(=O)N2[C@H]3CC[C@@H]2c2cnc(C)nc2C3)c1,x,x,x,x,x,11%
Nc1ccc2c(c1)Cc1cc([N+](=O)[O-])ccc1-2,50µM*,-10%,9%,-10%,-23%,-1%
Cc1cc(/C=C2/C(=O)NC(=O)N(Cc3ccco3)C2=O)c(C)n1-c1ccccc1,10µM*,50µM*,71µM*,u,u,u
CCN(CC)c1ccc(/C=C/[N+](=O)[O-])cc1,45µM*,u,-27%,0%,x,u
Cn1c(C(=O)N2CCC3(CC2)OCCO3)cc2c(=O)n(C)c3ccccc3c21,-9%[59 µM],-19%,19%,-3%,-4%,16%
COc1ccccc1CN1CCN(C(=O)COc2ccccc2)CC1,u,3.2µM*,u,-1%,u,u
C=CCn1c(O)c(C(CC)=NC(C)c2ccccc2)c(=O)[nH]c1=O (stereo unspecified),12%[59 µM],-13%,25%,2%,39%[57.1 µM],-2%
Cc1cccc(C(O)(C(=O)NNC(=O)CN2CCN(C)CC2)c2cccc(C)c2)c1,71µM*,-9%,11%,-1%,-3%,1%
Cc1[nH]c2c(Cl)cccc2c1CCN,31%[12.7 µM],-30%,26%,-25%,-30%,x
COC(=O)c1ccc(NC(=O)NC(=O)Oc2ccccc2)cc1,-12%[12.7 µM],-14%,35%,u,-2%,7%
COc1ccccc1-n1c(-c2ccco2)n[nH]c1=S,22µM*,22µM*,28%,-12%,-1%,-29%
CSc1ccccc1C(=O)C1CCCN(Cc2ccn[nH]2)C1 (stereo unspecified),u,-12%,27%,1%,-21%,-1%
C#C[C@H]1CN2CC[C@H]1C[C@@H]2CNC(=O)C1CCCCC1,x,x,x,x,x,3%[176 µM]
O=C(O)C(Cc1cnc[nH]1)NS(=O)(=O)c1ccc(Br)cc1 (stereo unspecified),40µM*,10µM*,2%,-18%,-7%,u
CC/C(=N\Nc1ccccc1)c1c(O)n(-c2ccccc2)c(=O)[nH]c1=O,40µM*,-12%,55%,-9%,-23%,u
SMILES,G9a block,JMJD2A Tudor inh,HP1b chromo inh,PLK1 PBD block,BAZ2B inh,12-LOX inh
Cc1cccc(N2CCN(C(=O)CCCCn3c(=O)[nH]c4ccsc4c3=O)CC2)c1C,-29%[59 µM],-33%,-1%,x,u,-23%
C[C@@H]1CN([C@@H](C)CO)C(=O)c2cccc(NC(=O)c3ccncc3)c2O[C@@H]1CN(C)Cc1ccc(-c2ccccc2)cc1,x,-18%,61%,-13%,x,-4%
N#Cc1ccc(CN2CCN(C(=O)Cc3n[nH]c(=O)c4ccccc34)CC2)cc1,x,x,x,x,x,6%
CC/C(=N\Nc1ccccc1)c1c(O)n(C)c(=O)n(C)c1=O,22µM*,-18%,24%,-5%,-30%,-21%
Cc1cccc(NC(=O)CSc2ccc(-c3ccco3)nn2)c1,28µM*,-10%,23%,-15%,-25%,0%
OCCN(CCO)CCO,26%[59 µM],x,x,x,x,x
C=C1C(=O)O[C@@H]2C[C@@H](C)[C@@H]3C=CC(=O)[C@@]3(C)[C@@H](O)[C@H]12,11µM*!,-14%,40%,-21%,1%,0%[176 µM]
CN1CC(C(=O)c2cccs2)C(c2ccc(Cl)cc2)C1 (stereo unspecified),-35%,-20%,6%,-10%,-12%,0%
O=C(NCc1ccc2c(c1)OCO2)[C@H]1CN2CCC1C[C@@H]2Cn1cc(CC2CCCCC2)nn1 (stereo partly specified),x,x,x,x,x,35%
O=C(Cc1cccc(C(F)(F)F)c1)N1CCN(CC(=O)N2CCCC2)CC1,-2%[12.7 µM],-6%,31%,-8%,3%,337%
CCCn1cc(CN2CCCC(C(=O)c3cccc(OC)c3)C2)c(C)n1 (stereo unspecified),-3%,0%,6%,7%,2%,-5%
O=C1NC(=O)N(c2ccccc2)C(=O)/C1=C\c1ccccc1[N+](=O)[O-],28µM*,-9%,12%,u,-8%,u
Nn1c(Cc2cccc3ccccc23)n[nH]c1=S,3.5µM*,10µM*,u,8.4µM*,-34%,u
Cc1cc(OCc2nn[nH]n2)c2c3c(c(=O)oc2c1)CCC3,-26%,-27%,37%,-1%,6%,-7%
Cc1ccc(S(=O)(=O)NP(=O)(Oc2ccccc2)Oc2ccccc2)cc1,56µM*,u,18%,-14%,-23%,u
CCOc1ccc(C2(C#N)CC[N+](C)(C)CC2)cc1,0%[0.501 µM],-10%,56%,-7%,2%,9%
O=C(c1ccc(CNS(=O)(=O)c2ccc(Br)cc2)cc1)N1CCC2(CC1)OCCO2,7%,9%,15%,4%,-7%,-17%
